The record followed here is the supplement of paper PMC10849652.

About 8,800 targets were measured; listed, in parts, are those with a hit and a random draw of the rest. About 0.5% of all pairs of compound and target were hits. Unmarked numbers belong to inactive results.

Chain of UniProt Q99541 (Q99541 whole entry, looked up): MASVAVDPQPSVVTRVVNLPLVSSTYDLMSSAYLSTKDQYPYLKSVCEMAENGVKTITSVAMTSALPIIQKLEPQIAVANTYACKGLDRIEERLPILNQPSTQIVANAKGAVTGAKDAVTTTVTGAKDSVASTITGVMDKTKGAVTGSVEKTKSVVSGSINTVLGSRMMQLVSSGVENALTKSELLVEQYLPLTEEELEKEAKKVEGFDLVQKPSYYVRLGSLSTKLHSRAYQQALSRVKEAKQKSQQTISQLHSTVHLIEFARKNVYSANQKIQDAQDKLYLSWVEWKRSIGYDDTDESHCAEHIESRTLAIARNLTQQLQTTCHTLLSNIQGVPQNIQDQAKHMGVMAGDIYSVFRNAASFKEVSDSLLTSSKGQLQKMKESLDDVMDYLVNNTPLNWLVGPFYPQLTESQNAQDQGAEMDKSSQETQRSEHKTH
Chain of UniProt P0CAP2 (P0CAP2 whole entry, looked up): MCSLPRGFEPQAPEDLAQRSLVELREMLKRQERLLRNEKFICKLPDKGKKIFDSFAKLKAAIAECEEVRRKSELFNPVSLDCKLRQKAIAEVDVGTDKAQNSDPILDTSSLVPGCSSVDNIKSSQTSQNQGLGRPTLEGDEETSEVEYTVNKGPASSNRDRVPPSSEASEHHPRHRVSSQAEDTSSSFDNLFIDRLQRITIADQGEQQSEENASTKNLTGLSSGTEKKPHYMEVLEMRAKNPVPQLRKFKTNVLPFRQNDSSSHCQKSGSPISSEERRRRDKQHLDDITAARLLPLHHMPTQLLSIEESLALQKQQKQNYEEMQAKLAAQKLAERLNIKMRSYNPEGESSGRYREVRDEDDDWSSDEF
Chain of UniProt O43175 (O43175 whole entry, looked up): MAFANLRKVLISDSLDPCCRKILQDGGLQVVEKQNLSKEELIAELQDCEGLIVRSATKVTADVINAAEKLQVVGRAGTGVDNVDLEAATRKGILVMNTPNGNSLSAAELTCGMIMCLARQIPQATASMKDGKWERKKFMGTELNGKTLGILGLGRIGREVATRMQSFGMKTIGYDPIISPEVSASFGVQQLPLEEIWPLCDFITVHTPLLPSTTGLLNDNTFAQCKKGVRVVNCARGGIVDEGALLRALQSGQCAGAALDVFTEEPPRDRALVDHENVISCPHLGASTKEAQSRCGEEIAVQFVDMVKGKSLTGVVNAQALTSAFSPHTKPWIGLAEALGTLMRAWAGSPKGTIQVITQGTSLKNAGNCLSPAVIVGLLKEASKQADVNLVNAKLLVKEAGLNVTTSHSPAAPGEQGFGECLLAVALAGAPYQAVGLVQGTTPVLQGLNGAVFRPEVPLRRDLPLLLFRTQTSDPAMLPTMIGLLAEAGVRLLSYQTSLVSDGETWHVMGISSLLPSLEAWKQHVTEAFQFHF
Chain of UniProt Q99755 (Q99755 whole entry, looked up): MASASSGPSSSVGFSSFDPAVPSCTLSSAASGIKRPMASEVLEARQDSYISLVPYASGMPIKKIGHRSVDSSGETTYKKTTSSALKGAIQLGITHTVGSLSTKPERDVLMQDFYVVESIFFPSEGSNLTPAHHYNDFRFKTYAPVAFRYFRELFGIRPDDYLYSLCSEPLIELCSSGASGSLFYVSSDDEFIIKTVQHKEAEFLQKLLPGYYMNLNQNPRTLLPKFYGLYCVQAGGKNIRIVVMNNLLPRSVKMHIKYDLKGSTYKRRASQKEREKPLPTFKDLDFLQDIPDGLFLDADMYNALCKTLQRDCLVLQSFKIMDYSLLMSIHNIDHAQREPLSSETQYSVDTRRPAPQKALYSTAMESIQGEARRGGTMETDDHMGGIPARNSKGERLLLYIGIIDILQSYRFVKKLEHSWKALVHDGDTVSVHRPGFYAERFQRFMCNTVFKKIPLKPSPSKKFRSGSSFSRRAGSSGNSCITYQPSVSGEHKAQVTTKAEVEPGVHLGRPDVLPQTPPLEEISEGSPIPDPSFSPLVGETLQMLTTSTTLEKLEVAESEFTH
Chain of UniProt P14314 (P14314 whole entry, looked up): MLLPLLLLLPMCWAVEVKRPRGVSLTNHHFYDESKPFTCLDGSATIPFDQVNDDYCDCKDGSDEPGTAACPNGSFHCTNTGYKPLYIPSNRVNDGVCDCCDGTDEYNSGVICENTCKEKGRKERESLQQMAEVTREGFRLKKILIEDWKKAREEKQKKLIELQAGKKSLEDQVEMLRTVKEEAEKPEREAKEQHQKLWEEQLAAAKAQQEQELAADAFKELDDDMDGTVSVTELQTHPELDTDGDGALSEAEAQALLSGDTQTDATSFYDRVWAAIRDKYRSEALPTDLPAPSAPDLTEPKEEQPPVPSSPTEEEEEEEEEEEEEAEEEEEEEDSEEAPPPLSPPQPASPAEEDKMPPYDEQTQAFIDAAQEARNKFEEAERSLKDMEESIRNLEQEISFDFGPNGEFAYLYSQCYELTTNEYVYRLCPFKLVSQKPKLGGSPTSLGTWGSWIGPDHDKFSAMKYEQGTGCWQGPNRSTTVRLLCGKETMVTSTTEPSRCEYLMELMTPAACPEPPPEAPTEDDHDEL
Chain of UniProt Q9P215 (Q9P215 whole entry, looked up): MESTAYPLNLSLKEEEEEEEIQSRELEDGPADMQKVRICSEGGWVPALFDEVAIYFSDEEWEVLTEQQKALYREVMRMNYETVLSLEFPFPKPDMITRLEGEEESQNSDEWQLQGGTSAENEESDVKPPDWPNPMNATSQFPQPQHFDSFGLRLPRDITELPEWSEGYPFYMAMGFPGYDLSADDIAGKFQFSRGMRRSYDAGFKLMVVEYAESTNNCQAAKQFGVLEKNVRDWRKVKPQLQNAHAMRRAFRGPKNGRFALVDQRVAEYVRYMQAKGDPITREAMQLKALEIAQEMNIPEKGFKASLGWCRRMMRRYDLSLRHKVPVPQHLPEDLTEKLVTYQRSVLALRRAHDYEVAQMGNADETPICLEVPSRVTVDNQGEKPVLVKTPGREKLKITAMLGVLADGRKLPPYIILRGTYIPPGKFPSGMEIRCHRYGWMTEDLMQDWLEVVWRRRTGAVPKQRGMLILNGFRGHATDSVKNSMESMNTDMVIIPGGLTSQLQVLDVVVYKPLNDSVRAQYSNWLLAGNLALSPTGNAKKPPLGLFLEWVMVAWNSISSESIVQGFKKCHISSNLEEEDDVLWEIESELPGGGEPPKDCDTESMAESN
Chain of UniProt O94913 (O94913 whole entry, looked up): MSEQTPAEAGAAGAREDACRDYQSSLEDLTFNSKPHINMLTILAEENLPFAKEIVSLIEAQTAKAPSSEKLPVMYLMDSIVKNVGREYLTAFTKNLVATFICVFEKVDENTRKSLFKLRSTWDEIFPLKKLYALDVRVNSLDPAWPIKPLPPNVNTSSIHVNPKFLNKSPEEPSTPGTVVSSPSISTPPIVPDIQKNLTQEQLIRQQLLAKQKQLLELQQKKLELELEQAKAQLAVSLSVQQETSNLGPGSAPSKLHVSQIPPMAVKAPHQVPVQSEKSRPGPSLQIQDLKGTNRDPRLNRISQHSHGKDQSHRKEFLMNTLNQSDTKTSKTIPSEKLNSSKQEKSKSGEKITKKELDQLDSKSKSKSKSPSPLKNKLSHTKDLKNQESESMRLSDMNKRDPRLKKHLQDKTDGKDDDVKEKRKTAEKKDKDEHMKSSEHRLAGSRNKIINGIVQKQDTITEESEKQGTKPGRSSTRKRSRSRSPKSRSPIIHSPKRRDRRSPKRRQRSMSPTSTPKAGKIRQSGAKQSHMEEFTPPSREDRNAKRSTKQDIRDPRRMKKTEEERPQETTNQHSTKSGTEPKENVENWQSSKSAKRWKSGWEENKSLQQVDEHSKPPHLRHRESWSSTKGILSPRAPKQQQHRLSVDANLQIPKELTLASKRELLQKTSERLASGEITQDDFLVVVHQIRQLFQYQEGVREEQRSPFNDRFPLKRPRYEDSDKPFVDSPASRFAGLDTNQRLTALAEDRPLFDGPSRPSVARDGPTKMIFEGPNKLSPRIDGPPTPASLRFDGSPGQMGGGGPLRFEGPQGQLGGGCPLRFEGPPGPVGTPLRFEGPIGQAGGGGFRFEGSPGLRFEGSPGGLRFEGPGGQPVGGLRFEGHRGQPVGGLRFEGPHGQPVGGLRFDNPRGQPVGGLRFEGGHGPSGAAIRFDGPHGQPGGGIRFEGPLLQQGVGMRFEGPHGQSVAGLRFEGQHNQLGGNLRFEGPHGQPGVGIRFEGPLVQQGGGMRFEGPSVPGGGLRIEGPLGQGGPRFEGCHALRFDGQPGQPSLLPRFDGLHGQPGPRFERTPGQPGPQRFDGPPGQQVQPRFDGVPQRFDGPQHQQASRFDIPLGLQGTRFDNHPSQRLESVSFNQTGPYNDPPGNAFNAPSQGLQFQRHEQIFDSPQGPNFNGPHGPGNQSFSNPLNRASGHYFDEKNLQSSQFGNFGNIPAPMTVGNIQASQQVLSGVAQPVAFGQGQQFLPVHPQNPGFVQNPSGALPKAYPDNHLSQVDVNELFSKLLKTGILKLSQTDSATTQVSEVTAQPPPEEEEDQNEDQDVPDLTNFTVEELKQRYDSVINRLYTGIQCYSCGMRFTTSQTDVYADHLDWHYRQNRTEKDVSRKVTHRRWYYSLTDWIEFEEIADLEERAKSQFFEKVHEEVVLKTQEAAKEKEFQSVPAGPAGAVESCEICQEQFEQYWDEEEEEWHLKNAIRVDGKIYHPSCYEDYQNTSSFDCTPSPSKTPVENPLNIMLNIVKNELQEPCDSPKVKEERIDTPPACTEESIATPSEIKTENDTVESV
Chain of UniProt Q9NY27 (Q9NY27 whole entry, looked up): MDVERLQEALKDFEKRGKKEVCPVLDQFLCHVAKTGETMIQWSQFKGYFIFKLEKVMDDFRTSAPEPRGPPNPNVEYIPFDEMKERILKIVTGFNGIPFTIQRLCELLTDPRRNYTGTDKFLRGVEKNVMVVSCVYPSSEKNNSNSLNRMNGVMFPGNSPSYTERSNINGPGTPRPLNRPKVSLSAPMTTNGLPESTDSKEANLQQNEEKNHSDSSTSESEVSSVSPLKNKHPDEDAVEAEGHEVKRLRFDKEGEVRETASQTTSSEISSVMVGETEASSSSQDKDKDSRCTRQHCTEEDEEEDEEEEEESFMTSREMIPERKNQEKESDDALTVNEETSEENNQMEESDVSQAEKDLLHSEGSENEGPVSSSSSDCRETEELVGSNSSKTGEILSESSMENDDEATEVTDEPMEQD

Compound in the first experiment: NC(=O)Nc1cc(-c2cccc(F)c2)sc1C(=O)N[C@H]1CCCNC1
Kind of experiment: log2 fold change, soluble protein after heating vs DMSO (PISA); higher = thermal stabilisation; K562 lysate, 10 uM; active = over 0.2 and 3.5 SD of the protein, either way, in both replicates (recomputed). The method, boiled down: (§1)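 K562 pellets were dounce-homogenised in PBS pH 7.4 containing 1 mM MgCl2, and the crude extract, at 1 mg/mL protein, was exposed to 10 μM compound for 30 min. Aliquots were heated for 3 min across 48°C-58°C, pooled, brought to 0.5% NP-40 at 4°C and spun at 21,000xg for 90 min, with the supernatant taken as soluble protein. TMTpro 16plex LC-MS/MS with equalised channel sums quantified that protein. Values are log-two fold changes in thermal stability relative to solvent controls, taken from duplicates.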
Consider PHGDH (UniProt O43175), for which the log2 fold change was -0.032.
With PRKACB isoform 2 (UniProt P22694), the log2 fold change was 0.538 (active).
Still for that read-out and setting: then PTP4A1 (UniProt Q93096), with -0.059; and PIP5K1A (UniProt Q99755), with 0.034; and PFAS (UniProt O15067), with 0.01.
Same read-out and setting: then PIGO (UniProt Q8TEQ8), with 0.301; and PRKCSH (UniProt P14314), with -0.006.
Still for that read-out and setting: then PCBP3 (UniProt P57721), with -0.023; and POGK (UniProt Q9P215), with 0.108; and PMPCA (UniProt Q10713), with -0.013.
Consider PLIN2 (UniProt Q99541), for which the log2 fold change is 0.038.
With POLR2M (UniProt P0CAP2), the log2 fold change was 0.012.
Same read-out and setting: then PDCD6IP (UniProt Q8WUM4), with 0; and PCF11 (UniProt O94913), with 0.019.
On the same count and under the same terms, the result for PLXND1 (UniProt Q9Y4D7) reads -0.047.
On the same count and under the same terms, then PPP4R2 (UniProt Q9NY27), with -0.011.

Compound in the next experiment: NC(=O)c1cnc(N[C@@H]2CCCC[C@@H]2N)nc1Nc1cccc(-n2nccn2)c1
The description is as above. The method, boiled down:
as §1
PRAME (UniProt P78395): the log2 fold change was -0.01.
For PWP2 (UniProt Q15269), the log2 fold change is -0.022.
POLA1 (UniProt P09884): the log2 fold change was 0.001.
The same measure, in the same setting: the result for PCIF1 (UniProt Q9H4Z3) reads -0.006; that for PGLS (UniProt O95336), -0.073; that for PRKCSH isoform 2 (UniProt P14314), 0.038.
Still for that read-out and setting: then PIP4K2B (UniProt P78356), with 0.002; and PPP1R8 (UniProt Q12972), with 0.01.
Same read-out and setting: then POLD1 (UniProt P28340), with 0.006; and PIKFYVE (UniProt Q9Y2I7), with 0.027; and PPP2CA (UniProt P67775), with -0.008.
For PLA2G4B isoform 6 (UniProt P0C869), the log2 fold change is 0.006.
On to PCBP2 isoform 3 (UniProt Q15366), for which the log2 fold change was 0.005.
As for PWP1 (UniProt Q13610), the log2 fold change is -0.003.
On the same count and under the same terms, the result for PPP3CA isoform 2 (UniProt Q08209) reads -0.005.
Still for that read-out and setting: the result for PIK3R1 (UniProt P27986) reads 0.021; that for PKN1 isoform 2 (UniProt Q16512), -0.054; that for PTPN2 (UniProt P17706), 0.006.
With PIK3R2 (UniProt O00459), the log2 fold change was 0.017.
With PIK3CB (UniProt P42338), the log2 fold change is 0.015.
For PRMT7 (UniProt Q9NVM4), the log2 fold change is 0.028.
For the target PRKCSH (UniProt K7ELL7), the log2 fold change was -0.032.
For PHGDH (UniProt O43175), the log2 fold change was 0.006.
Regarding PRKACB isoform 2 (UniProt P22694), the log2 fold change is 0.177.
Consider PTP4A1 (UniProt Q93096), for which the log2 fold change is -0.011.
For PIP5K1A (UniProt Q99755), the log2 fold change was -0.041.
The same measure, in the same setting: the result for PFAS (UniProt O15067) reads 0.005.
With PIGO (UniProt Q8TEQ8), the log2 fold change was 0.059.
Same read-out and setting: the result for PRKCSH (UniProt P14314) reads -0.004.
In the case of PCBP3 (UniProt P57721), the log2 fold change is -0.014.
POGK (UniProt Q9P215): the log2 fold change is 0.008.
As for PMPCA (UniProt Q10713), the log2 fold change was -0.009.
As for PLIN2 (UniProt Q99541), the log2 fold change is -0.003.
Still for that read-out and setting: then POLR2M (UniProt P0CAP2), with 0.002; and PDCD6IP (UniProt Q8WUM4), with -0.058; and PCF11 (UniProt O94913), with -0.013.
For the target PPP4R2 (UniProt Q9NY27), the log2 fold change is 0.009.

Compound in the next experiment: NC1(c2ccc(-c3nc4ccn5c(=O)[nH]nc5c4cc3-c3ccccc3)cc2)CCC1
The description is as above. In short, it runs like this: as §1
Regarding PRAME (UniProt P78395), the log2 fold change was -0.006.
Same read-out and setting: the result for PWP2 (UniProt Q15269) reads 0.011; that for POLA1 (UniProt P09884), 0.008.
As for PCIF1 (UniProt Q9H4Z3), the log2 fold change was 0.022.
With PGLS (UniProt O95336), the log2 fold change was 0.014.
As to PRKCSH isoform 2 (UniProt P14314), the log2 fold change is -0.192.
As to PIP4K2B (UniProt P78356), the log2 fold change was -0.034.
Regarding PPP1R8 (UniProt Q12972), the log2 fold change is -0.024.
Consider POLD1 (UniProt P28340), for which the log2 fold change was 0.003.
Take PIKFYVE (UniProt Q9Y2I7): the log2 fold change is -0.005.
Same read-out and setting: then PPP2CA (UniProt P67775), with 0.023.
On the same count and under the same terms, the result for PLA2G4B isoform 6 (UniProt P0C869) reads -0.073.
PCBP2 isoform 3 (UniProt Q15366): the log2 fold change was 0.072.
PWP1 (UniProt Q13610): the log2 fold change is 0.036.
PPP3CA isoform 2 (UniProt Q08209): the log2 fold change is -0.002.
Same read-out and setting: then PMS1 (UniProt P54277), with -0.029.
On to PIK3R1 (UniProt P27986), for which the log2 fold change was 0.249.
As for PKN1 isoform 2 (UniProt Q16512), the log2 fold change is -0.004.
Still for that read-out and setting: the result for PTPN2 (UniProt P17706) reads -0.005; that for PIK3R2 (UniProt O00459), 0.263; that for PIK3CB (UniProt P42338), 0.44 (active).
The same measure, in the same setting: the result for PRMT7 (UniProt Q9NVM4) reads 0.025.
Consider PRKCSH (UniProt K7ELL7), for which the log2 fold change is -0.031.
Consider PHGDH (UniProt O43175), for which the log2 fold change was 0.054.
With PRKACB isoform 2 (UniProt P22694), the log2 fold change was -0.025.
On the same count and under the same terms, then PTP4A1 (UniProt Q93096), with -0.029; and PIP5K1A (UniProt Q99755), with 0.01; and PFAS (UniProt O15067), with -0.009.
The same measure, in the same setting: the result for PIGO (UniProt Q8TEQ8) reads 0.041; that for PRKCSH (UniProt P14314), 0.036.
Same read-out and setting: then PCBP3 (UniProt P57721), with 0.012.
Take POGK (UniProt Q9P215): the log2 fold change was -0.006.
On the same count and under the same terms, then PMPCA (UniProt Q10713), with 0.003; and PLIN2 (UniProt Q99541), with -0.018; and POLR2M (UniProt P0CAP2), with 0.014.
The same measure, in the same setting: then PDCD6IP (UniProt Q8WUM4), with -0.032; and PCF11 (UniProt O94913), with -0.012.
The same measure, in the same setting: then PLXND1 (UniProt Q9Y4D7), with 0.094; and PPP4R2 (UniProt Q9NY27), with -0.01.
